# Assay results as given in the supplement of paper PMC7366291.
# Where a name gives a salt, the structure may show the parent alone. ± gives the standard deviation or the standard deviation of the averaged measurements.
# Key:
# Settings in all cases: 25 µM; exposure: 24-48 hpf
# [1] = system: Danio rerio Tg(wt1b:EGFP) embryo, pronephros; assay: glomerular separation, fold change vs DMSO control; higher = glomeruli further apart (abnormal)
# Procedure, shortened: (§1)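 Dechorionated Tg(wt1b:EGFP) zebrafish embryos were treated with 25 μM compound in 0.5% DMSO, in HEPES-buffered E3 with 0.003% PTU, from 24 to 48 hpf at 28.5°C. On maximum projections of dorsal pronephros images, 16 hand-placed reference points in Fiji gave distances and angles, and values more than 2 SD from the feature mean were left out. Results are fold changes over the mean of same-day DMSO-treated embryos.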
# [2] = system: Danio rerio Tg(wt1b:EGFP) embryo, pronephros; assay: glomerular width (mean of left and right), fold change vs DMSO control; higher = wider glomerulus
# Procedure, shortened: as §1
# [3] = system: Danio rerio Tg(wt1b:EGFP) embryo, pronephros; assay: fraction of imaged embryos annotated as normal kidney; higher = less nephrotoxic; extreme values may be limits of the assay
# Procedure, shortened: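 Dechorionated Tg(wt1b:EGFP) zebrafish embryos were incubated with 25 μM compound in 0.5% DMSO, 5 mM HEPES-buffered E3 and 0.003% PTU from 24 to 48 hpf at 28.5°C. Pronephroi were then imaged by widefield fluorescence, and the fraction of embryos per treatment assigned by hand to the normal-kidney category is given.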
# [4] = system: Danio rerio Tg(wt1b:EGFP) embryo, pronephros; assay: pronephric angle neck segment to proximal convoluted tubule (mean of left and right), fold change vs DMSO control; higher = larger pronephric angle
# Procedure, shortened: as §1
SMILES,glomerular separation [1],glomerular width [2],fraction of imaged embryos annotated as normal kidney [3],pronephric angle neck segment [4]
COc1cc(C(=O)NCc2ccc(OCCN(C)C)cc2)cc(OC)c1OC [Trimethobenzamide hydrochloride],1.09 ± 0.18,1.05 ± 0.012,0.833,0.9712 ± 0.0027
CCc1c2c(nc3ccc(OC(=O)N4CCC(N5CCCCC5)CC4)cc13)-c1cc3c(c(=O)n1C2)COC(=O)[C@]3(O)CC [Irinotecan hydrochloride trihydrate],1.09 ± 0.45,1.02 ± 0.022,0.667,1.02 ± 0.028
O=C(CCCN1CCC(O)(c2ccc(Br)cc2)CC1)c1ccc(F)cc1 [Bromperidol],0.878 ± 0.23,1.03 ± 0.076,1,0.974 ± 0.038
CCCOc1ccc(C(=O)OCCN(CC)CC)cc1N [Proparacaine hydrochloride],0.768 ± 0.39,0.93 ± 0.052,0.833,0.998 ± 0.041
C[C@@H](O)[C@H]1C(=O)N2C(C(=O)O)=C(SCCNC=N)C[C@H]12 [Imipenem],0.805 ± 0.16,1.091 ± 0.01,1,0.951 ± 0.015
CCN(CC)CCCC(C)Nc1ccnc2cc(Cl)ccc12 (centres undefined) [Chloroquine diphosphate],1.16 ± 0.51,0.959 ± 0.049,1,0.991 ± 0.019
C#C[C@]1(O)CC[C@H]2[C@@H]3[C@H](C)CC4=C(CCC(=O)C4)[C@H]3CC[C@@]21C [Tibolone],0.915 ± 0.4,0.908 ± 0.019,0.75,0.924 ± 0.078
CC(C)NC[C@@H](O)COc1cccc2ccccc12 [(R)-Propranolol hydrochloride],1.07 ± 0.46,0.963 ± 0.013,0.833,0.98475 ± 0.00073
CCOC(=O)/C=C(C)/C=C/C=C(C)/C=C/c1c(C)cc(OC)c(C)c1C [Etretinate],0.794 ± 0.27,0.831 ± 0.034,1,1.093 ± 0.01
NC(N)=Nc1nc(CSCC/C(N)=N/S(N)(=O)=O)cs1 [Famotidine],1.11 ± 0.48,0.98 ± 0.038,0.833,0.9801 ± 0.0036
CNCC(O)c1ccc(O)c(O)c1 (centres undefined) [Racepinephrine hydrochloride],0.935 ± 0.21,0.946 ± 0.011,0.667,0.998 ± 0.035
CC(C)c1nc(CN(C)C(=O)N[C@H](C(=O)N[C@@H](Cc2ccccc2)C[C@H](O)[C@H](Cc2ccccc2)NC(=O)OCc2cncs2)C(C)C)cs1 [Ritonavir],1.18 ± 0.61,0.961 ± 0.094,1,1.02 ± 0.033
OC(CCCN1CCCCC1)(c1ccccc1)c1ccccc1 [Diphenidol hydrochloride],0.854 ± 0.23,1.1 ± 0.11,0.833,1.06 ± 0.02
CN(C)CCC(c1ccccc1)c1ccccn1 (centres undefined) [Pheniramine maleate],0.928 ± 0.19,1.07 ± 0.064,0.833,0.9206 ± 0.0039
O=C(NCCO[N+](=O)[O-])c1cccnc1 [Nicorandil],1.05 ± 0.44,0.989 ± 0.083,0.917,0.9232 ± 0.008
CCCOc1ccc2[nH]c(NC(=O)OC)nc2c1 [Oxibendazol],5.39 ± 2.3,0.505 ± 0.067,0,1.8 ± 0.035
CC1(C)O[C@@H]2C[C@H]3[C@@H]4C[C@H](F)C5=CC(=O)C=C[C@]5(C)[C@H]4[C@@H](O)C[C@]3(C)[C@]2(C(=O)CO)O1 [Flunisolide],1.26 ± 0.42,1.21 ± 0.018,0.667,0.92856 ± 0.0002
CC(=O)Oc1ccc(C(c2ccc(OC(C)=O)cc2)c2ccccn2)cc1 [Bisacodyl],0.927 ± 0.28,0.957 ± 0.038,0.917,1.01 ± 0.016
Clc1ccc(Cn2c(CN3CCCC3)nc3ccccc32)cc1 [Clemizole hydrochloride],1.13 ± 0.35,1.03 ± 0.036,0.545,1.02 ± 0.08

SMILES,glomerular separation [1],glomerular width [2],fraction of imaged embryos annotated as normal kidney [3],pronephric angle neck segment [4]
Cc1cc(CC(=O)O)n(C)c1C(=O)c1ccc(Cl)cc1 [Zomepirac sodium salt],0.83 ± 0.4,0.811 ± 0.033,0.273,1.23 ± 0.062
Cc1cc(C(=O)NNCc2ccccc2)no1 [Isocarboxazid],1.01 ± 0.72,1.21 ± 0.067,0.25,1.382 ± 0.0021
CC(NCCC(c1ccccc1)c1ccccc1)c1ccccc1 (centres undefined) [Fendiline hydrochloride],1.17 ± 0.28,0.995 ± 0.018,0.727,1 ± 0.036
Nc1nc2[nH]cc(CCc3ccc(C(=O)N[C@@H](CCC(=O)O)C(=O)O)cc3)c2c(=O)[nH]1 [Pemetrexed disodium],0.831 ± 0.39,1.08 ± 0.041,0.833,0.972 ± 0.057
COc1ccc2c(c1)N(C[C@H](C)CN(C)C)c1ccccc1S2 [Methotrimeprazine maleat salt],1.16 ± 0.65,0.993 ± 0.037,0.909,1.02 ± 0.016
CC1(C)O[C@@H]2C[C@H]3[C@@H]4CCC5=CC(=O)CC[C@]5(C)[C@@]4(F)[C@@H](O)C[C@]3(C)[C@]2(C(=O)CCl)O1 [Halcinonide],2.01 ± 0.91,1.18 ± 0.014,0.333,1.14 ± 0.043
COc1ccccc1N1CCN(CC(O)COc2cccc3ccccc23)CC1 (centres undefined) [Naftopidil dihydrochloride],0.922 ± 0.42,0.983 ± 0.024,0.833,0.966 ± 0.034
COc1ccc(-c2ccc3cc(C(=O)O)ccc3c2)cc1C12CC3CC(CC(C3)C1)C2 [Adapalene],0.97 ± 0.49,0.993 ± 0.012,0.833,1.1 ± 0.0022
CCCc1nc2c(C)cc(-c3nc4ccccc4n3C)cc2n1Cc1ccc(-c2ccccc2C(=O)O)cc1 [Telmisartan],1.22 ± 0.41,0.988 ± 0.024,0.75,1.16 ± 0.046
Cc1nnc(SCC2=C(C(=O)O)N3C(=O)[C@@H](NC(=O)Cn4cnnn4)[C@H]3SC2)s1 [Cefazolin sodium salt],0.771 ± 0.24,1.072 ± 0.008,0.75,1.03 ± 0.027
CN1CCC[C@@H]1CCO[C@](C)(c1ccccc1)c1ccc(Cl)cc1 [Clemastine fumarate],0.925 ± 0.57,1.01 ± 0.058,0.818,0.9686 ± 0.0025
COc1cccc2c1C(=O)c1c(O)c3c(c(O)c1C2=O)C[C@@](O)(C(C)=O)C[C@@H]3O[C@H]1C[C@H](N)[C@H](O)[C@H](C)O1 [Daunorubicin hydrochloride],0.979 ± 0.36,1.03 ± 0.019,0.917,1.04 ± 0.025
COc1ccc(NS(=O)(=O)c2ccc(N)cc2)nn1 [Sulfamethoxypyridazine],0.681 ± 0.15,1.03 ± 0.1,1,1.006 ± 0.0011
CC(=O)O[C@@]12CO[C@@H]1C[C@H](O)[C@@]1(C)C(=O)[C@H](O)C3=C(C)[C@@H](OC(=O)[C@H](O)[C@@H](NC(=O)OC(C)(C)C)c4ccccc4)C[C@@](O)([C@@H](OC(=O)c4ccccc4)[C@H]21)C3(C)C [Docetaxel],1.11 ± 0.48,0.978 ± 0.051,0.917,1.007 ± 0.0081
c1ccc2c(c1)CCCC2C1=NCCN1 (centres undefined) [Tetrahydrozoline hydrochloride],0.793 ± 0.31,1.06 ± 0.027,1,0.98 ± 0.042
O=C(NCC1CCCCN1)c1cc(OCC(F)(F)F)ccc1OCC(F)(F)F (centres undefined) [Flecainide acetate],0.977 ± 0.32,1.03 ± 0.022,0.75,0.961 ± 0.023
CC(CCc1ccccc1)NCC(O)c1ccc(O)c(C(N)=O)c1 (centres undefined) [Labetalol hydrochloride],1.04 ± 0.16,1.05 ± 0.075,0.917,1.07 ± 0.069
CCCCNc1cc(C(=O)O)cc(S(N)(=O)=O)c1Oc1ccccc1 [Bumetanide],1.41 ± 0.43,1.08 ± 0.023,0.75,1 ± 0.022
CCCCC1=NC2(CCCC2)C(=O)N1Cc1ccc(-c2ccccc2-c2nnn[nH]2)cc1 [Irbesartan],3.04 ± 1.1,0.56 ± 0.11,0.75,1.1 ± 0.022

SMILES,glomerular separation [1],glomerular width [2],fraction of imaged embryos annotated as normal kidney [3],pronephric angle neck segment [4]
C[C@@H](O[C@H]1OCCN(Cc2n[nH]c(=O)[nH]2)[C@H]1c1ccc(F)cc1)c1cc(C(F)(F)F)cc(C(F)(F)F)c1 [Aprepitant],0.995 ± 0.34,1.09 ± 0.076,0.667,1.05 ± 0.059
CCC1(C)CC(=O)NC1=O (centres undefined) [Ethosuximide],0.979 ± 0.37,1.07 ± 0.029,0.833,0.972 ± 0.013
COc1cc(C(=O)NC2CCCNC2)cc(OC)c1OC (centres undefined) [Troxipide],1.14 ± 0.54,0.976 ± 0.011,0.917,0.953 ± 0.027
CCN(CC)CCOC(=O)C1(c2ccc([N+](=O)[O-])cc2)CCCC1 [Nitrocaramiphen hydrochloride],0.899 ± 0.43,0.971 ± 0.037,0.909,0.984 ± 0.075
COc1ccc2cc([C@H](C)C(=O)O)ccc2c1 [Naproxen],2.89 ± 1.8,0.9508 ± 0.0065,0.167,1.52 ± 0.036
CNCCC(Oc1ccc(C(F)(F)F)cc1)c1ccccc1 (centres undefined) [Fluoxetine hydrochloride],1.23 ± 0.69,0.903 ± 0.041,0.583,1.04 ± 0.054
CC(=O)OCC(=O)NCCCOc1cccc(CN2CCCCC2)c1 [Roxatidine Acetate hydrochloride],1.07 ± 0.37,1 ± 0.03,0.667,1.01 ± 0.06
Nc1ncnc2c1ncn2[C@@H]1O[C@H](CO)[C@@H](O)[C@@H]1O [Vidarabine],1.29 ± 0.56,1.06 ± 0.023,0.583,1.03 ± 0.074
CN1CCN(C(c2ccccc2)c2ccccc2)CC1 [Cyclizine hydrochloride],0.835 ± 0.14,0.9853 ± 0.0046,0.833,0.952 ± 0.018
NS(=O)(=O)c1cc(C2(O)NC(=O)c3ccccc32)ccc1Cl (centres undefined) [Chlorthalidone],1.04 ± 0.23,1.04 ± 0.079,0.75,1.02 ± 0.073
NS(=O)(=O)c1cc(C(=O)O)cc(N2CCCC2)c1Oc1ccccc1 [Piretanide],1.08 ± 0.68,1.02 ± 0.048,0.917,1.03 ± 0.038
COC(=O)Nc1nc2ccc(SC(C)C)cc2[nH]1 [Methiazole],3.98 ± 1.2,0.49428 ± 0.00044,0,1.95 ± 0.046
CCN(CC)C(=S)SSC(=S)N(CC)CC [Disulfiram],3.4 ± 1.9,0.458 ± 0.05,0,1.7 ± 0.043
CC[C@]12CCCN3CCc4c(n(c5ccccc45)[C@@](O)(C(=O)OC)C1)[C@@H]32 [Vincamine],0.967 ± 0.23,0.965 ± 0.01,0.909,1.05 ± 0.057
Cc1ccc(S(=O)(=O)NC(=O)NN2CCCCCC2)cc1 [Tolazamide],0.828 ± 0.19,0.948 ± 0.015,0.917,0.972 ± 0.023
Clc1ccc2c(c1)C(N1CCNCC1)=Nc1ccccc1O2 [Amoxapine],1.04 ± 0.33,0.9699 ± 0.0014,0.75,1.02 ± 0.039
CC(C)NC[C@@H](O)COc1ccc(CC(N)=O)cc1 [(R)-(+)-Atenolol],0.655 ± 0.16,0.977 ± 0.036,0.917,0.977 ± 0.029
Cn1nnc2c(C(N)=O)ncn2c1=O [Temozolomide],0.665 ± 0.25,1 ± 0.046,0.917,0.9479 ± 0.0066
